Our source for the outcome and AC50 values is PubChem BioAssay (EPA / NIEHS).

Where “and” joins values, the source holds several entries; their conditions need not be identical. Equal values may be shown once. Inconclusive results are not listed. Calls of active or inactive are those of the source. How the source made its calls: active means hit-call score of the fitted dose curve at least 0.9, where 1 is the maximum; inconclusive means response in the unintended direction; inactive means score below 0.9.

The experiment in a line: ACEA_ER_AUC_viability: ACEA Biosciences xCELLigence Real-Time Cell Analysis on Estrogen Receptor Agonism for Viability (AID 2283782).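 Further: continuous compound exposure with impedance area under curve over 80 h; hit means loss of impedance signal meaning reduced cell growth or viability.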 The gist of the method:
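T-47D human breast cells in phenol red-free RPMI1640 with 10% charcoal-stripped FBS were dosed with an 8-point 1:4 dilution series from 100 uM top final concentration, in duplicate. Impedance-based growth was followed for 80 h; AUC analysed versus DMSO.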
With `CCN(CCC#N)c1ccccc1`, the result was inactive. As a reminder, the AC50 is the concentration at which the activity in the assay is half-maximal. Take `COc1ccc(C#N)cc1`: the half-maximal activity concentration (AC50) was 50 µM (active). Turning to `C=CC(=O)OCCN(CC)CC`, the molecule was called inactive. The same measure, in the same setting: with `CCC(=O)O` the entry was “inactive”. The same measure, in the same setting: with `CC1CNCC(C)O1` (configuration not stated) the entry was “inactive”; with `COc1cccc(O)c1`, “inactive”. In the case of `C=COC(=O)C(C)(C)CCCCCC`, the half-maximal activity concentration (AC50) was 19.6 µM (active). `O=C(CC(=O)C(F)(F)C(F)(F)C(F)(F)F)c1cccs1`: the AC50 is 113 µM (active). The same measure, in the same setting: with `CCCCCCCCCCCC[N+](C)(C)Cc1ccccc1` the figure was 3.05 µM (active) and 5.69 µM (active). The same measure, in the same setting: as for `CC(C)CCOCCC(C)C`, the figure is 37.5 µM (active).

For the molecule `O=C(O)C(=O)O`, the outcome was inactive. Same read-out and setting: with `Clc1ccc2c(Cl)ccnc2c1` the entry was “inactive”.

As to `Oc1cc2ccccc2cc1O`, the concentration at half-maximal activity (AC50) is 40.8 µM (active). With `O=C1c2ccc(O)c(O)c2C(=O)c2c(O)ccc(O)c21`, the concentration at half-maximal activity (AC50) was 6.67 µM (active).

For `O=C(O)CCC(F)(F)C(F)(F)C(F)(F)C(F)(F)C(F)(F)C(F)(F)F`, the call was inactive.

In the case of `CCCCCCCCCCCCOC(=O)c1cc(O)c(O)c(O)c1`, the AC50 was 2.97 µM (active). Still for that read-out and setting: with `Cc1cc(Cc2cc(C)cc(C(C)(C)C)c2O)c(O)c(C(C)(C)C)c1` the figure was 11.4 µM (active).

Consider `O=C1NS(=O)(=O)c2ccccc21`, for which the call was inactive. For `Nc1ccn([C@@H]2O[C@H](CO)[C@@H](O)C2O)c(=O)n1` (some centres not stated), the half-maximal activity concentration (AC50) was 9.92 µM (active).

On to `CCCCCCCCC1CCC(=O)O1` (configuration not stated), for which the half-maximal activity concentration (AC50) is 67.5 µM (active).

In the case of `NCc1cccc(CN)c1`, the outcome was inactive.

On to `C=CC(=O)OCCC(F)(F)C(F)(F)C(F)(F)C(F)(F)C(F)(F)C(F)(F)C(F)(F)C(F)(F)F`, for which the molecule was called inactive. As for `CN(C)c1ccc(C(=C2C=CC(=[N+](C)C)C=C2)c2ccccc2)cc1`, the concentration at half-maximal activity (AC50) is 3.16 µM (active) and 3.1 µM (active). Regarding `CCO[Si](C)(C)OCC`, the molecule was called inactive. The same measure, in the same setting: with `O=C(O)c1cccc(C(=O)O)n1` the entry was “inactive”. Regarding `CCCCCCCCCCCC`, the concentration at half-maximal activity (AC50) was 50 µM (active) and 40.4 µM (active). As to `C=CC(C)(CCC=C(C)C)OC(C)=O` (configuration not stated), the molecule was called inactive.
